Activity calls are given as the source filed them. The call rests on the fitted dose curve; in most records, active means well fitted curve in the direction sought with a large enough effect in the repeat runs; inconclusive means weak or mixed curves; inactive means flat fitted curve, though single readings scatter.
experiment: qHTS assay to test for compound auto fluorescence at 460 nm (blue) in HEK293 cells (AID 720678); conditions: blue autofluorescence 405/460 nm; series mostly up to 91.3 µM
Text: National Center for Advancing Translational Sciences [NCATS]
NIH Chemical Genomics Center [NCGC]
U.S. Environmental Protection Agency [EPA]
National Institutes of Environmental Health Sciences [NIEHS]
National Toxicology Program [NTP]
U.S. Food and Drug Administration [FDA]
Compound auto fluorescence often interferes with screening of the compound library against various biological targets and signaling pathways. Some of these compounds may have fluorophoric properties. Such properties may interfere with the assay outputs resulting in false positives and/or negatives. To decrease such complications and ensure the compound activities are relevant in terms of biological response, the Tox21 10K compound library was screened for auto fluorescence.
From the fluorophores used as reporter signals in our screening assays, the auto fluorescence equivalencies of compounds against three fluorophores have been evaluated: Triamterene, Fluorescein and Rose Bengal sodium for blue, green and red fluorescence, respectively. The fluorescence intensities were measured using Excitation/Emission wavelengths at 405/460nm, 485/535nm and 540/590nm for blue, green and red labels, respectively. This assay includes the blue fluorescence data.
Tox21 Assay Protocol Summary:
2,000 HEK293 cells in 5 uL of culture medium containing 10% dialyzed FBS per well were dispensed into black wall/clear bottom 1536-well plates using a Multidrop Combi Dispenser (Thermo Scientific). The assay plates were incubated for 4-5 hr at 37C to allow cell attachment to the well bottom, followed by the transfer of 23 nL compound or DMSO vehicle by a pintool work station (Kalypsys, San Diego, CA). After the assay plates were incubated overnight at 37C and 5% CO2, fluorescence intensities in the assay plates were measured by an Envision (PerkinElmer, Shelton, CT) plate reader using three labels for measuring blue, green and red fluorescence at […] 460, 535 and 590nm respectively.

Compound | outcome
CC(O)C(=O)O (stereo not given) | inactive
O=c1ccc2ccccc2o1 | inactive
O=C(O)CCCCC(=O)O | inactive
O=C(O)c1[nH]n(-c2ccc(S(=O)(=O)O)cc2)c(=O)c1N=Nc1ccc(S(=O)(=O)O)cc1 | inactive
CC(O)CO (stereo not given) | inactive
O=C(O)CS | inactive
Nc1ccn([C@H]2CC[C@@H](CO)O2)c(=O)n1 | inactive
Cc1cn([C@H]2C[C@H](N=[N+]=[N-])[C@@H](CO)O2)c(=O)[nH]c1=O | inactive
CCOc1ccc(NC(=O)CC(C)O)cc1 (stereo not given) | inactive
O=c1cc[nH]c(=S)[nH]1 | inactive
O=C1CN(/N=C/c2ccc([N+](=O)[O-])o2)C(=O)N1 | inactive
NC(N)=O | inactive
CC(=O)NS(=O)(=O)c1ccc(N)cc1 | inactive
NNC(=O)c1ccncc1 | inactive
CCCCC1C(=O)N(c2ccccc2)N(c2ccccc2)C1=O | inactive
C[C@]12C=CC(=O)C=C1CC[C@@H]1[C@@H]2[C@@H](O)C[C@@]2(C)[C@H]1CC[C@]2(O)C(=O)CO | inactive
Nc1ccc(C(=O)O)cc1 | inactive
O=C(O)C(=O)O | inactive
CNC[C@H](O)c1cccc(O)c1 | inactive
N=C(N)c1ccc(OCCCCCOc2ccc(C(=N)N)cc2)cc1 | inactive

Compound | outcome
Cc1ccccc1C(OCCN(C)C)c1ccccc1 (stereo not given) | inactive
NC(=O)c1cnccn1 | inactive
CC(=O)Nc1nnc(S(N)(=O)=O)s1 | inactive
O=C(O)CCCCCCCC(=O)O | inactive
O=C(C1CCCCC1)N1CC(=O)N2CCc3ccccc3C2C1 (stereo not given) | inactive
O=NO | inactive
O=C(O)c1cc(N=Nc2ccc(S(=O)(=O)Nc3ccccn3)cc2)ccc1O | inactive
Cn1cc[nH]c1=S | inactive
Cn1c(=O)c2[nH]cnc2n(C)c1=O | inactive
Nc1ccc(S(=O)(=O)Nc2nccs2)cc1 | inactive
Cc1cc(=O)[nH]c(=S)[nH]1 | inactive
C1N2CN3CN1CN(C2)C3 | inactive
COc1ccc2[nH]cc(CCNC(C)=O)c2c1 | inactive
NS(=O)(=O)c1cc(C(=O)O)c(NCc2ccco2)cc1Cl | inactive
Cc1ccc(S(=O)(=O)NC(=O)NN2CCCCCC2)cc1 | inactive
Nc1ccc(O)c(C(=O)O)c1 | inactive
Oc1ccc(/C=C/c2cc(O)cc(O)c2)cc1 | inactive
NC(N)=NC(=O)c1nc(Cl)c(N)nc1N | inactive
CCCC(CCC)C(=O)O | inactive
O=C(O)c1cccnc1 | inactive
